Assay results published in ChEMBL document CHEMBL4513216, “Probing the Open Global Health Chemical Diversity Library for Multistage-Active Starting Points for Next-Generation Antimalarials” (ACS Infect Dis, 2020).
About 8,600 (12%) of roughly 69,000 compounds showed an effect of 50% or more. This excerpt belongs to a sample that is enriched for strong results.

System: Plasmodium berghei
Assay: Screen against P. berghei liver stage (PbLuc), transformed with Luciferase, at 10uM
Type: functional, HepG2
Conditions: tested at 10 uM

SMILES	INHIBITION
c1cc(CN2CCOC[C@H]2c2nc(-c3ccncc3)c[nH]2)ccn1	-7.59%
CN(C)C(C(=O)Nc1nccs1)c1c(F)cccc1Cl (centres undefined)	50.8%
O=C(OCc1ccccc1)c1cccc(NC(=O)C2COCCO2)c1 (centres undefined)	7.44%
CC(C)CN1CCS(=O)(=O)[C@@H]2CCN(S(=O)(=O)N(C)C)CC[C@@H]21	20.1%
CCc1nc(NS(=O)(=O)c2ccc(F)cc2Cl)no1	56.1%
COCCn1ccnc1-c1cc(CN2CCCCC2)cs1	8.51%
Cn1cnc(S(=O)(=O)NCCCN2CCCC2)c1Cl	-9.76%
Cc1[nH]ccc1C(=O)NC1CCC(N2C(=O)CCC2=O)CC1 (centres undefined)	-86.5%
O=C(c1cscn1)N1CC[C@@H]2[C@@H]1CCN2C1CCOC1 (some centres undefined)	12.6%
N#Cc1cccc(S(=O)(=O)N2CCCCC2CCN2CCCC2)c1 (centres undefined)	51.3%
O=C(Cn1c(=O)n(Cc2ccco2)c2ncccc21)NC1CCCC1	48.6%
Cc1cc(CN2CCN(c3ccc4nncn4n3)C(C)C2)on1 (centres undefined)	26.5%
Cc1ccc(S(=O)(=O)NCCNC(=O)c2cncnc2C)cc1	78.1%
CCC(NC(=O)C1CCN(S(C)(=O)=O)CC1)c1ccc(OC)c(OC)c1 (centres undefined)	-6.53%
COc1ccc(NC(=O)CCSc2ccc3nncn3n2)c(OC)c1	28.1%
CCN(CC)C(=O)CCc1nc(-c2cnn3c(C)cc(C)nc23)no1	57.7%
O=C1[C@@H]2CN(c3ncnc4sccc34)C[C@]2(C(=O)O)CN1CC1CC1	29.2%
CCC(=O)N1Cc2nccn2CC(CN(C)Cc2cccnc2)C1 (centres undefined)	39.2%
CC(C)(C)OC(=O)N1CCC(C(=O)NCCNc2ncccn2)CC1	-33.9%
Cc1cccc(C(=O)N2CCCCC2c2nc(C)cs2)n1 (centres undefined)	-21.9%
O=C(NCc1ccco1)[C@H]1C[C@H]2OCC[C@H]2N(C(=O)c2ccncc2)C1	-15.5%
CN(Cc1ccc(Br)c2cccnc12)S(C)(=O)=O	-17.85%
Cc1nccc(CNc2cc(N3CCCC3CO)ncn2)n1 (centres undefined)	-0.219%

SMILES	INHIBITION
Cc1nc(N)cc(NCc2csc(N(C)C)n2)n1	-84.1%
CCOc1c(C(N)=O)cn(C)c1-c1nc2cc(NC(C)=O)ccc2n1C	44.3%
CN[C@@H](CO)C(=O)NCc1cc2n(n1)CCCN(C1CCCCC1)C2	12.5%
CNS(=O)(=O)c1ccc(C(=O)NCCNc2ncccn2)cc1	33%
NC(=O)c1ccc(CNC(=O)Nc2cn[nH]c2)cc1	72.9%
CCC(C)CN1CCC(n2cc(C3CCCCC3)nn2)CC1 (centres undefined)	77.6%
CCc1ncc(C(=O)N2CCC(O)(CN3CCOCC3)C(C)(C)C2)cn1 (centres undefined)	10.9%
Cn1cccc1C(=O)N1CCC(c2nnc(Cn3ccnc3)n2C)CC1	-10.3%
CCn1cc(CN(C)S(=O)(=O)c2cnn(C)c2)cn1	7.66%
CC(=O)N1CCCC(Cc2cnc(-c3c(C)nn(C)c3C)cn2)C1 (centres undefined)	-10.4%
CCOC1CC2(CCN(c3cnccn3)CC2)c2ccccc21 (centres undefined)	37.9%
CCC(C)NC(=O)c1cc(S(=O)(=O)N(C)C)c(C)s1 (centres undefined)	19.5%
CS(=O)(=O)N1Cc2ccnn2CC(C(=O)NCc2cccnc2)C1 (centres undefined)	77.4%
CCN1CCn2c(-c3cccc(F)c3)cnc2C12CCN(C(C)=O)CC2	85.2%
Cc1nc(C)n(CC2CN(Cc3cscn3)CCO2)n1 (centres undefined)	21.935%
Cc1cccc(N2CCN(CCC(=O)NCc3ccc(C)s3)CC2)c1	71.2%
CS(=O)(=O)N1C[C@@H]2COC[C@]2(COCC(=O)N2CCCC2)C1	28.5%
CCN(C)C(=O)Cn1c(-c2ccco2)nn(-c2ccccc2OC)c1=O	33.3%
Cc1cc(=O)[nH]c(-n2nc(C3CC3)cc2N)n1	68.9%
COc1ccc(C(=O)N2CC[C@@H]3[C@H](CC2)N(C)CCS3(=O)=O)cc1	-14.3%
Cc1nc(CN2CCCC(N(C)CCOCC(F)(F)F)C2)no1 (centres undefined)	-13.5%
Cc1cnn(CC2CN(c3ncnc4ccsc34)CCO2)c1 (centres undefined)	83.7%
COCC(=O)NC[C@]12COC[C@H]1CN(Cc1ccc3c(c1)OCO3)C2	0.453%

SMILES	INHIBITION
CCCc1cc(=O)[nH]c(SCc2ccccn2)n1	3.93%
CN(CCc1ccncc1)Cc1nccn1Cc1ccccc1	11.6%
COc1cccc(-n2c(C)cc(C(=O)NCCCC(N)=O)c2C)c1	-5.25%
COCCNC(=O)C(C)n1nc(-c2ccco2)cc(N)c1=O (centres undefined)	42.6%
O=C(NC[C@H]1OC[C@@H](NC2CCCCC2)[C@@H]1O)Nc1ccccc1	26%
COc1ccccc1COCC(O)CN1CC(n2cccn2)C1 (centres undefined)	19.85%
O=C1[C@@H]2CCN(Cc3ccoc3)C[C@@H]2OCCN1c1ccccc1	21.6%
O=c1c(S(=O)(=O)N2CCCC2)cccn1Cc1ccc(F)cc1Cl	24.2%
Cc1nc(-c2cc(Cl)cc3c2OC(CN)C3)c[nH]1 (centres undefined)	68.3%
COCCN1CCC2(CCC(=O)N2Cc2csc(C)n2)CC1	-45.8%
CCc1nnc2n1CCN(C(=O)CCc1ccc(C)c(Cl)c1)C2	-27%
Cc1sc2c(C3CCCN(S(C)(=O)=O)C3)nc(C)n2c1C (centres undefined)	-22.6%
Cc1cnn(CC(C)NCc2ccncc2)c1 (centres undefined)	-17.6%
CCCn1c(C)cc(C(=O)CN2C(=O)c3ccccc3CS2(=O)=O)c1C	31.8%
Cc1cccc(C(C(=O)NCc2nc(-c3cccnc3)no2)N(C)C)c1 (centres undefined)	15.3%
Cc1cccc(N2CCOCC3(C2)CN(c2ccoc2)C(=O)CO3)n1 (centres undefined)	32.5%
Cc1cccc2c1C(=O)NC(c1cnc(C3CCC3)s1)N2 (centres undefined)	-91.5%
CC(C)c1ccc(O)c(C(=O)NCc2cc[nH]n2)c1	12.8%
Cc1ccc(CNC(=O)C2CCNC(=O)C2)c(OCCC(C)C)c1 (centres undefined)	58.4%
O=C(Cc1ccsc1)N1C[C@@H]2COC[C@]2(COc2cccnc2)C1	39.4%
Cc1nn(C)c(C)c1C(=O)N1CCN(c2ccncc2Cl)CC1	43.9%
CC(C)CCN1C2(CCN(C(=O)C3(C)CC3)C2)c2ccccc2S1(=O)=O (centres undefined)	6.55%
Cc1ccc2c(c1)[C@@H](CC(=O)N1CCN(C)CC1)CCO2	-12.2%

SMILES	INHIBITION
COCC(=O)N1CCC(c2c(C(=O)N(C)C)sc3ncccc23)C1 (centres undefined)	9.54%
OC(CNCCn1cccn1)c1ccc(Br)cc1 (centres undefined)	25.6%
COc1ccc(S(=O)(=O)NCc2cccnc2N(C)C)cc1	21.5%
CCCn1ncc(CN(Cc2cccnc2)Cc2cccs2)c1C	-4.87%
O=C(Cc1ccon1)N1CCc2cc(Br)sc2C1	-28.9%
CCCC(=O)N(CC)C(c1cccnc1)c1ccc2c(c1)CCO2 (centres undefined)	29.4%
Cc1nccn1-c1ccc(=O)n(CCNC(=O)c2ccncc2)n1	10.5%
CCCN1CCN(C(=O)c2cccc(C)n2)[C@H]2CS(=O)(=O)C[C@H]21	21.2%
CC(CNC(=O)NCc1ccco1)N1CCc2sccc2C1 (centres undefined)	-12.5%
CC(=O)N1CCCN(CCCc2ccccc2)CC1	15.2%
Cc1nn(C)c2cn(C(C)C(=O)NCc3cccc(F)c3)nc12 (centres undefined)	58.2%
COC(=O)CC(c1cccs1)c1oc(C)cc(=O)c1O (centres undefined)	27.5%
CNC(=O)c1ccc(S(=O)(=O)NCc2cccnc2N(C)C)cc1	29.7%
COc1cccc2c(=O)n(Cc3ccnc(C)c3)cnc12	17.5%
CCC(C(=O)N1CCN(C(=O)N2CCOCC2)CC1)n1cccn1 (centres undefined)	33%
Cn1ccnc1C(=O)N[C@@H]1CN(Cc2cccs2)[C@@H]2CCCO[C@@H]21	22.2%
Cc1cc(C)cc(C(=O)N2CCCN(CC(N)=O)CC2)c1	0.348%
c1cncc(N2CCOCC3(CCCN(Cc4cccs4)C3)C2)c1 (centres undefined)	59.1%
Cc1nc(SCC(=O)Nc2ccc(C(N)=O)cc2)c(C#N)c(C)c1C	48.7%
Cc1n[nH]c(C2CN(Cc3nnc(C4CCC4)o3)CCO2)n1 (centres undefined)	0.914%
O=C(Cc1cccc(F)c1)NCCNCc1cccnc1	33.3%
O=C(NCc1cccs1)[C@@H]1CC[C@@H]2[C@@H](CCN2CC2CCC2)O1	30.3%
CC(c1cccnc1)N1CCN(CCCC#N)CC1 (centres undefined)	41.4%

SMILES	INHIBITION
O=C(Nc1ccc(OC2CCCC2)cc1)C1CCCN1c1nccs1 (centres undefined)	2.625%
O=C(NCCc1ccco1)Nc1cc(C(F)(F)F)c[nH]c1=O	4.8%
Cc1cc(NCCCNS(C)(=O)=O)nc2ccccc12	62%
Cc1cc(C(=O)NCc2cccnc2N(C)C)c(C)o1	26.3%
CN(C)C(=O)N1CCC2(CC1)CN(Cc1ccccn1)C(=O)CO2	30.4%
O=S(=O)(c1cccnc1)N1C[C@@H]2COC[C@]2(COCC2CC2)C1	65.1%
COc1cccc(CC(=O)N2CCc3ncnc(NCCO)c3CC2)c1	64%
CSc1ccc(CNc2ccccc2CN2CCC(O)CC2)cc1	-23.1%
CCc1nc(C2CCCN2C(=O)CCn2cncn2)no1 (centres undefined)	30.8%
O=C1NCCN(CC2CC2)C12CCN(Cc1ccco1)CC2	45.5%
CN(Cc1ccsc1)C(=O)CNC(=O)N1CCc2ccccc2C1	54.8%
O=C1CN(CCS(=O)(=O)c2ccc(Cl)cc2)CCN1	14%
CC1CN(Cc2noc(C3CC3)n2)CCN1Cc1noc(C2CC2)n1 (centres undefined)	33.8%
Cc1ccc(CNC(=O)CN(C)CC2CCN(CCO)CC2)s1	53.8%
CN(C)C(=O)C1CCN(C2CCN(CC3CCC3)CC2)CC1	26.5%
COc1nc2c(cc1C(=O)NC(C)Cc1cc(C)n[nH]1)CCC2 (centres undefined)	-37.9%
Cc1cc(CN2CCCn3nc(CCC(=O)O)cc3C2)ccc1F	60.2%
CN(C)C1CCCN(C(=O)c2cccc(-c3ncc[nH]3)c2)CC1 (centres undefined)	12.8%
Fc1ccc(CN2CCC(c3n[nH]c4ncccc34)CC2)cc1F	3.45%
CC(C)N1CC[C@H](c2nc3ccc(C(F)(F)F)cc3[nH]2)C1	30.3%
Cc1nc(-c2cccs2)ccc1C(=O)N1CCN(CC(C)O)CC1 (centres undefined)	55.4%
CCc1ccc(CN2CCC3(CC2)CN(c2cnn(C)c2)C(=O)CO3)o1	34.4%
